Screening data deposited in PubChem BioAssay by National Center for Advancing Translational Sciences (NCATS).
Pf growth 96h = inhibits malaria parasite growth, 96 h. P. falciparum luciferase reporter growth, 96 h. Potency, µM (series often up to 28.7 µM), hits mostly inhibitors. 320,000 compounds, 6.9% hits
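Two parasite generations (96 h, 37 C, 5% CO2) of compound exposure in infected erythrocytes (0.05% parasitemia, 2% hematocrit). Luciferase-reporter P. falciparum; decreased luminescence indicates inhibited growth, aimed at apicoplast-acting delayed death.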
Shiga toxin inh = inhibitors of Shiga toxin in Vero cells. Vero cells, Shiga toxin protein synthesis inhibition reporter. 290,000 compounds, 9.2% hits. inhibition, % at 38.7 µM; in the data active means inhibition mostly above about 28%, no sharp cut-off; inactive means mostly below about 43%
Cycloheximide cs = affects cycloheximide protein synthesis inhibition readout, counter-screen | cell reporter, cycloheximide protein synthesis inhibition counterscreen | max response, % | 300,000 compounds, 12% hits; in the data active means max response mostly above about 13%, no sharp cut-off; inactive means mostly below about 14%; further: read at 38.3 µM for the half of the compounds with a filed dose
Pf growth 48h = P. falciparum growth inhibition at 48 hours (one generation). P. falciparum luciferase growth in erythrocytes, 48 h. 310,000 compounds, 5.9% hits. Potency, µM (top dose mostly 28.7 µM), usual class: inhibitors
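Luciferase-expressing parasites in RBCs, 2% Hct / 0.1% parasitemia final; RPMI 1640 + 0.5% Albumax; 37 C, 5% CO2, one generation; luminescence read-out, lower signal = inhibition.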
HCMV inh = inhibitors of human cytomegalovirus | AID 1259415 | 410,000 compounds, 4.5% hits | HFF cells, HCMV-luciferase reporter, 72 h; active compounds read low | activity change, negative = inhibition, % at 57.5 µM; in the data active means activity change below about -60%; inconclusive means no clear call, values can overlap the other calls; inactive means above about -39%
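Human foreskin fibroblasts infected with luciferase-reporter HCMV at MOI 1 PFU/cell, compounds at two doses. Luciferase measured 72 h post infection; normalized to buffer-only basal and Salinomycin (10uM) controls.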
Hits are given with their value; [ ] = remark or other dose. Sampled rows, rich in hits. Any-hit rate of the full collection: about 20%. Unless noted, the call rests on the fitted dose curve; in most records, active means well fitted inhibition curve with a large enough effect; inconclusive means small, poorly fitted or top-dose-only effect, or another doubt; inactive means no such curve, though single readings can be large or run the other way.

COc1ccc(OCC(=O)Nc2ccc(Cl)cc2)cc1 was read as Pf growth 96h inactive, Shiga toxin inh 61.3, Cycloheximide cs 18.7, Pf growth 48h inactive and HCMV inh inactive.
For CC(=O)Nc1ccc(N/C=C/C(=O)c2ccc(Cl)cc2)cc1 the results were Pf growth 96h inactive, Shiga toxin inh inactive, Cycloheximide cs inactive, Pf growth 48h inactive and HCMV inh inactive.
Screening O=C(N/N=C/C(Cl)=C\c1ccccc1)c1cccs1 returned Pf growth 96h 3.7µM, Shiga toxin inh 81, Cycloheximide cs 51, Pf growth 48h inconclusive and HCMV inh inactive.
`O=C(Cc1cccs1)NC1CC(=O)N(c2cccc(F)c2)C1` (configuration not stated) gave HCMV inh inactive.
COc1cc(/C=N/Nc2ccccc2)ccc1O was read as Pf growth 96h 10µM, Shiga toxin inh inactive, Cycloheximide cs inactive, Pf growth 48h inconclusive and HCMV inh inactive.
Screening CCN(CC)S(=O)(=O)c1cccc(C(=O)NC(C(=O)Nc2nnc(C)s2)C(C)C)c1 (configuration not stated) returned Shiga toxin inh inactive, Cycloheximide cs inactive, Pf growth 48h 12µM and HCMV inh inactive.
`COc1ccc(NC(=S)NC(=O)c2ccccc2)cn1` gave Pf growth 96h inactive, Shiga toxin inh 132, Cycloheximide cs 69, Pf growth 48h inactive and HCMV inh inactive.
For Cc1[nH]n(-c2ccccc2)c(=O)c1N=Nc1ccc(F)cc1 the results were Pf growth 96h inactive, Shiga toxin inh inactive, Cycloheximide cs 13.2, Pf growth 48h inactive[0.00184 µM] and HCMV inh inactive.
`CC(C)(C)c1ccc(NC(=O)N2CCCN(c3c(Cl)cncc3Cl)CC2)cc1` gave Pf growth 96h inconclusive, Shiga toxin inh inactive, Cycloheximide cs inactive, Pf growth 48h 10µM and HCMV inh inactive.
CC(C)(C)c1ccc2c(c1)C(=O)c1ccccc1C2=O was read as Pf growth 96h inactive, Shiga toxin inh 77.3, Cycloheximide cs 32.3, Pf growth 48h inactive and HCMV inh inactive.
COc1ccc(-c2cc(=O)oc3cc(OC(C)C(=O)NC4CC4)ccc23)cc1 (configuration not stated) was read as Pf growth 96h 2.94µM, Shiga toxin inh inactive, Cycloheximide cs inactive, Pf growth 48h inconclusive and HCMV inh inactive.
`COc1ccccc1NC(=O)CN1C(=O)c2cccc3cccc1c23` gave HCMV inh inactive.
`CC(C)(C)C(=O)Nc1nc2c(s1)COc1ccccc1-2` gave Pf growth 96h inconclusive, Shiga toxin inh 46, Cycloheximide cs 19, Pf growth 48h inconclusive and HCMV inh inactive.
CCOC(=O)C1CCN(C(=O)CCc2c(C)nc3c(-c4ccc(F)cc4)c(C)nn3c2C)CC1 was read as Pf growth 96h 10.4µM, Shiga toxin inh inactive, Cycloheximide cs inactive and HCMV inh inconclusive.
For COc1ccc(C(=O)NC2CCCc3ccccc32)c(OC)c1OC (configuration not stated) the results were Pf growth 96h inactive, Shiga toxin inh inactive, Cycloheximide cs inactive, Pf growth 48h inactive and HCMV inh inactive.
`COCCCNc1nc(N)c([N+](=O)[O-])c(Nc2cc(OC)ccc2OC)n1` gave Pf growth 96h inconclusive, Shiga toxin inh inactive, Cycloheximide cs inactive, Pf growth 48h inactive and HCMV inh inactive.
CCC1(c2ccccc2)NC(=S)N(c2ccc(C)cc2)N1 (configuration not stated) was read as Pf growth 96h inconclusive, Shiga toxin inh inactive, Cycloheximide cs 27.4, Pf growth 48h inactive and HCMV inh inactive.
Screening CC1CC(C)CN(S(=O)(=O)c2ccc(C(=O)N3CC(C)OC(C)C3)cc2)C1 (configuration not stated) returned Pf growth 96h inconclusive, Shiga toxin inh inactive, Cycloheximide cs inactive, Pf growth 48h inactive and HCMV inh inactive.
CCOC(=O)CCC(=O)Nc1nnc2n1CCS2 was read as HCMV inh inactive.
`O=C(NCC(c1ccco1)S(=O)(=O)c1cccs1)c1ccccc1F` (configuration not stated) gave HCMV inh inactive.
Cn1c(SCC(=O)NCc2ccco2)nc2ccccc2c1=O was read as Pf growth 96h inactive, Shiga toxin inh 73, Cycloheximide cs inactive, Pf growth 48h inactive and HCMV inh inactive.
CCCn1c(N)c(N(CCOC)C(=O)CCC2CCCCC2)c(=O)[nH]c1=O was read as Pf growth 96h inactive, Pf growth 48h inactive and HCMV inh inactive.
Cc1nc(SCC(=O)OCc2ccccc2)c2c(=O)n(C)c(=O)n(C)c2n1 was read as Pf growth 96h inconclusive, Shiga toxin inh inactive, Cycloheximide cs inactive, Pf growth 48h 7.4µM and HCMV inh inactive.
For Cc1ccc(Sc2nnc(Cc3ccccc3)c3ccccc23)cc1 the results were Pf growth 96h inconclusive, Shiga toxin inh inactive, Cycloheximide cs inactive, Pf growth 48h inconclusive and HCMV inh -88.
`CC(C)(C)OC(=O)N/N=C\c1ccc(OC(=O)c2cccs2)cc1` gave Pf growth 96h 12µM, Shiga toxin inh 97, Cycloheximide cs inactive, Pf growth 48h inactive and HCMV inh inactive.
For O=C(Cn1ncc2c(=O)oc3ccccc3c21)NCC1COc2ccccc2O1 (configuration not stated) the results were Pf growth 96h 1.9µM, Shiga toxin inh inactive, Cycloheximide cs inactive and HCMV inh inactive.
For CN(C)CC(CCC(CN(C)C)C(=O)c1ccccc1)C(=O)c1ccccc1 (configuration not stated) the results were Pf growth 96h 13µM, Shiga toxin inh inactive, Cycloheximide cs inactive and Pf growth 48h 6.6µM.
`COc1ccc(C(=O)NCCC2=CCCCC2)cc1S(=O)(=O)N1CCOCC1` gave Pf growth 96h inconclusive, Pf growth 48h inconclusive and HCMV inh inactive.
Screening Cc1ccc(O)c(-c2cc(C(=O)Nc3ccc(S(=O)(=O)Nc4nccc(C)n4)cc3)[nH]n2)c1 returned Pf growth 96h inconclusive, Shiga toxin inh inactive, Cycloheximide cs inactive, Pf growth 48h inconclusive and HCMV inh inactive.
Screening c1ccc(-c2nc(SCc3nc4ccccc4[nH]3)c3oc4ccccc4c3n2)cc1 returned HCMV inh inactive.
CCOC(=O)c1ccccc1NC(=O)C(=O)Nc1ccc2nc3n(c(=O)c2c1)CCCCC3 was read as HCMV inh inactive.
Screening CC1Cc2nc(SCC(=O)NCc3ccccc3)n(Cc3ccccc3)c(=O)c2S1 (configuration not stated) returned Pf growth 96h inconclusive, Shiga toxin inh inactive, Cycloheximide cs inactive, Pf growth 48h inconclusive and HCMV inh inactive.
Screening CCCCCCSc1cc(-c2nc3cc(C)ccn3c2NC2CCCCC2)ccc1OC returned Pf growth 96h 8.3µM, Pf growth 48h 7.4µM and HCMV inh inactive.
For CC(C)C(=O)Nc1ccc(COc2ccccc2CN(Cc2ccccc2)C(=O)OC(C)(C)C)cc1 the results were HCMV inh -74.3.
Screening CCOC(=O)C(Oc1ccc(=O)n(-c2ccccc2)n1)C(C)=O (configuration not stated) returned Pf growth 96h inactive, Shiga toxin inh inactive, Cycloheximide cs inactive, Pf growth 48h inconclusive and HCMV inh inactive.
For COc1cccc(/C=N/NC(=O)Cn2nc(C)c([N+](=O)[O-])c2C)c1O the results were Pf growth 96h inconclusive, Shiga toxin inh inactive, Cycloheximide cs inactive, Pf growth 48h 11.7µM and HCMV inh inactive.
